Screening results as filed in PubChem.
pPAFAH inh: pPAFAH (human) enzyme inhibition; 330,000 compounds, 1.5% hits; inhibition, % at 3.39 µM; recombinant pPAFAH, FP-rhodamine probe fluorescence polarization; AID 463082; Q13093;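 active means inhibition above the mean inhibition across the screen plus 3 SD, cut at about 25% in these data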;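 further: inhibitors block binding of the rhodamine activity-based probe so polarization drops; 0% = enzyme with DMSO and 100% = wells lacking pPAFAH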
PAFAH1B3 FP inh: PAFAH1B3 (human) inhibition. Q15102. inhibition, % at 3.39 µM. AID 492972. 340,000 compounds, 0.28% hits. recombinant PAFAH1B3, FP-rhodamine probe, fluorescence polarization;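 active means inhibition above the screen-wide average of all tested compounds plus 3 SD, cut at about 25% in these data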;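 further: 0% = enzyme with DMSO only and 100% = wells lacking PAFAH1B3 protein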
PAFAH1B2 FP inh: inhibitors of human PAFAH1B2; inhibition, % at 3.39 µM; P68402; 340,000 compounds, 1.2% hits; recombinant PAFAH1B2, FP-rhodamine activity probe, fluorescence polarization;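 active means inhibition above the mean of all tested compounds plus 3 SD, cut at about 24% in these data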;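 further: 0% = enzyme with DMSO and 100% = wells lacking PAFAH1B2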
PfM18AAP inh: PfM18AAP enzyme inhibition. 290,000 compounds, 1.2% hits. inhibition, % at 7.35 µM. recombinant PfM18AAP, H-Glu-NHMec fluorogenic cleavage. AID 1822;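 active means inhibition above the campaign mean inhibition over all tested compounds plus 3 SD, cut at about 28% in these data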;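 further: 0% = plate median of test compound wells and 100% = 2 mM ZnCl2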
DSG3 Ab inh: human desmoglein-3 autoantibody binding inhibition | DSG3-coupled beads, scFv-anti-DSG3-GFP binding, flow cytometry; active compounds read low | binding (percent of control), % at 10 µM | AID 588358 | P32926 | 310,000 compounds, 0.48% hits;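 active means binding more than 3 SD below its plate's average and above zero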;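 further: hits lower antibody fragment binding to DSG3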
Target sequence (P32926 whole entry, looked up, the tested form may be a part): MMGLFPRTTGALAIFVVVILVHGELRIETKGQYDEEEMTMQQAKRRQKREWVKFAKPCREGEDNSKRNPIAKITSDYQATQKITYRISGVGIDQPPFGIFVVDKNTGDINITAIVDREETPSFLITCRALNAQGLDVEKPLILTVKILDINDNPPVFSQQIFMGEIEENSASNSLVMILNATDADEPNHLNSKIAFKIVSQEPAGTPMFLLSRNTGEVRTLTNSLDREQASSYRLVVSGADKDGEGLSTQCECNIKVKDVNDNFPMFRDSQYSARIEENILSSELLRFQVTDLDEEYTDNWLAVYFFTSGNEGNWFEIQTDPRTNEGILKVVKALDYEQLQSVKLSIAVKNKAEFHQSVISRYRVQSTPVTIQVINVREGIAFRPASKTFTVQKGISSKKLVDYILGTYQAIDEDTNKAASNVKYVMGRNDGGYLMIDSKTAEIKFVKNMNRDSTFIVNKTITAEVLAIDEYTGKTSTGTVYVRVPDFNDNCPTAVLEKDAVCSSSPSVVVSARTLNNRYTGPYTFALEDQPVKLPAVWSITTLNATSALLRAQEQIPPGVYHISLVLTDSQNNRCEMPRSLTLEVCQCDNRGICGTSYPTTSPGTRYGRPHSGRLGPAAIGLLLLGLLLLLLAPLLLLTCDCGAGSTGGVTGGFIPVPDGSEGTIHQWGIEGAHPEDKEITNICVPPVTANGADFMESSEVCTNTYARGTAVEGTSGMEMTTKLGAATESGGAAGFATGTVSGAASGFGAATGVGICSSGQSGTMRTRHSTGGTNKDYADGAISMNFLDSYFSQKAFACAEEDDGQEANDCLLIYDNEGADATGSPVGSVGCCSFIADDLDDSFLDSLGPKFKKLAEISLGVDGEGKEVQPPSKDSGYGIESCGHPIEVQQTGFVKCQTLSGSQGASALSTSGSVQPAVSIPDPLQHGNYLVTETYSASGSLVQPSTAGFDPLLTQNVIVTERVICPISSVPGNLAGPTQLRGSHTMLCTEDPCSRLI
PAFAH2 inh: PAFAH2 (human) inhibition | Q99487 | recombinant PAFAH2, FP-rhodamine activity probe, fluorescence polarization | inhibition, % at 3.39 µM | 340,000 compounds, 0.99% hits | AID 492956;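 active means inhibition above the mean over all tested compounds plus 3 SD, cut at about 30% in these data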;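 further: inhibitors block probe labeling of enzyme so polarization drops; 0% = enzyme with DMSO and 100% = wells lacking PAFAH2 protein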
PAFAH2 confirm: PAFAH2 (human) inhibition, confirmed; shares compounds with PAFAH2 inh; recombinant PAFAH2, FP-rhodamine activity probe, fluorescence polarization; inhibition, % at 3.39 µM; 2,300 compounds, 65% hits;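 active means mean inhibition over three repeats above a set limit taken from the earlier primary screen, cut at about 30% in these data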;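 further: inhibitor blocks binding of rhodamine activity probe so polarization falls; 0% = enzyme with DMSO and 100% = wells lacking PAFAH2 protein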
* hit, by the source's call; ? = inconclusive; · = no result shown; ! = not confirmed by another sample. Sampled rows, rich in hits. Any-hit rate of the full collection: about 3.8%.

SMILES | pPAFAH inh | PAFAH1B3 FP inh | PAFAH1B2 FP inh | PfM18AAP inh | DSG3 Ab inh | PAFAH2 inh | PAFAH2 confirm
O=C(OCc1nnc(-c2ccccc2)o1)C1=COCCO1 | -0.5 | 0.1 | 4.7 | 0.4 | · | 44.3* | 30.8*
CN(C)c1nc(N/N=C/c2ccccc2O)nc(Nc2ccc(F)cc2)n1 | 2.0 | 7.0 | 4.2 | -2.1 | 93.6 | -4.7 | ·
Cc1ccc(C(=O)COC(=O)c2cccc(O)c2)s1 | · | -0.1 | 7.7 | · | 104.0 | 9.7 | ·
CCN(CC)S(=O)(=O)c1cccc(C(=O)OCC(=O)C23CC4CC(CC(C4)C2)C3)c1 | 5.2 | 0.2 | 8.1 | -1.7 | 113.4 | 40.0* | 25.1
Cc1cc(C)c(OCC(=O)Nc2ccccn2)c([N+](=O)[O-])c1 | 1.4 | -1.0 | 0.9 | 3.6 | 101.1 | 32.8* | 0.9
C=CCSc1nc2c(N)ncnc2n1C1OC(CO)C(O)C1O (configuration not stated) | · | · | · | · | 104.0 | · | ·
O=C(COC(=O)/C=C/c1cccs1)Nc1ccc(F)cc1 | 7.5 | 5.7 | 2.5 | · | · | 81.8* | 82.2*
C[C@@H]1O[C@@H](OC[C@@H]2O[C@H](Oc3c(-c4ccc(O)cc4)oc4cc(O)cc(O)c4c3=O)[C@@H](O)[C@H](O)[C@H]2O)[C@H](O)[C@H](O)[C@H]1O | 5.0 | 2.6 | 0.8 | · | 98.4 | 2.5 | ·
Cn1cccc1C(=O)NC(=O)COC(=O)CNC(=O)CNC(=O)c1ccc(Cl)cc1Cl | 7.2 | 5.9 | 7.8 | 6.2 | 92.0 | 0.4 | ·
COc1ccc(OCC(=O)NC(=O)c2ccccc2OC)c([N+](=O)[O-])c1 | 1.1 | 1.9 | -1.2 | · | 104.8 | 3.5 | ·
CSCCC(NC(=O)c1cccc(C)c1)C(=O)OCC(=O)Nc1c(C)nn(-c2ccccc2)c1C (configuration not stated) | 0.3 | -3.5 | -1.0 | · | 101.1 | 0.0 | ·
O=C(O/N=C1/CCCc2occc21)c1ccc(F)cc1 | 10.0 | 4.6 | 5.7 | 0.3 | 92.4 | 15.1 | ·
CC1CCC(NC(=O)COC(=O)C2CC3CCCC(C2)C3=O)CC1 (configuration not stated) | 8.4 | 3.7 | 2.7 | · | 105.0 | 61.5* | 48.3*
Cc1nn(-c2ccc(Cl)cc2)c(=O)c2ccccc12 | -3.7 | -1.2 | -2.2 | -0.2 | 100.9 | -1.2 | ·
CC(C)C(=O)NN(C(=O)c1ccccc1)c1ccccc1 | -1.5 | 1.9 | -0.4 | -12.0 | 93.7 | 1.9 | ·
O=C(NCc1ccco1)c1ccccc1NS(=O)(=O)c1ccc(Cl)s1 | 9.7 | -0.6 | 14.2 | 2.4 | 101.7 | 5.3 | ·
O=C(CCC(=O)c1ccc(F)cc1)NCC1(N2CCCCC2)CCCCC1 | -8.4 | 2.0 | 5.0 | · | 87.5 | -0.2 | ·
Cc1ccsc1C(=O)OCC(=O)NCc1ccccc1 | 8.1 | 7.9 | 0.4 | · | · | 33.8* | 23.2
CC(=O)Oc1ccc2nc(-c3ccc(Br)o3)oc(=O)c2c1 | 6.1 | -0.8 | 7.4 | 3.6 | 116.0 | 46.1* | 44.9*
N/C(=N\OC(=O)c1cccs1)c1cccc(Br)c1 | 9.0 | -1.6 | 6.2 | -2.9 | 92.1 | 47.2* | 42.2*
C/C(=N\NC(=O)CNC(=O)C1COc2ccccc2O1)c1ccco1 (configuration not stated) | 9.6 | 6.0 | -7.1 | 0.3 | 91.9 | -4.3 | ·
C/C(=N/OC(=O)C1CC1)c1cc(-c2ccc(Cl)cc2)no1 | 2.0 | 12.3 | 7.1 | 2.0 | 108.1 | 72.9* | 61.5*
O=C(NCC1CCCO1)C(c1ccco1)N(Cc1ccc(F)cc1)C(=O)CN1C(=O)c2ccccc2S1(=O)=O (configuration not stated) | 0.3 | 6.3 | -3.0 | 7.3 | · | 12.5 | ·
CN(C)S(=O)(=O)c1cccc(-c2csc(N/N=C/c3ccco3)n2)c1 | 19.2 | 6.7 | 2.2 | 14.2 | 97.8 | -2.8 | ·
Cc1ccc(C)c(Sc2ccc(NC(=O)CCN3C(=O)NC4(CCCC4)C3=O)cc2)c1 | 24.3 | -3.2 | 3.5 | · | ? | 49.5* | 53.9*
SMILES | pPAFAH inh | PAFAH1B3 FP inh | PAFAH1B2 FP inh | PfM18AAP inh | DSG3 Ab inh | PAFAH2 inh | PAFAH2 confirm
COC(=O)Nc1nc(-c2ccccc2)c(C(=O)c2ccccc2)s1 | 0.1 | -2.9 | 16.9 | -7.4 | 107.9 | 53.1* | 50.0*
O=c1oc(-c2cccs2)nc2sc3c(c12)CCCC3 | 5.8 | 11.0 | -1.1 | 1.3 | 98.8 | 42.3* | 37.8*
CCOc1ccc(NC(=O)CSc2nnnn2C2CCCC2)cc1 | 1.0 | 1.7 | 5.5 | 0.0 | 101.4 | -1.1 | ·
CCCOc1cccc(-c2nc3ccccc3c(=O)o2)c1 | -16.3 | 5.4 | 2.4 | -15.6 | 104.2 | 63.8* | 58.6*
CC(C)(C)CC(C)(C)SSc1n[nH]c(=S)s1 | · | 6.3 | 3.8 | · | 92.7 | 27.9 | ·
O=C(OCc1nnc(-c2ccccc2)o1)c1ccc(CO)cc1 | 1.7 | 7.7 | 0.1 | -1.9 | 100.7 | 54.8* | 56.4*
O=C(COC(=O)c1ccc(Cl)nc1)Nc1ccc2c(c1)CCC2 | -1.5 | 10.2 | -8.2 | · | · | 41.7* | 31.7*
Cc1ccc(C(=O)OCc2nnc(-c3ccccc3)o2)o1 | 5.0 | -3.4 | -0.5 | -10.8 | 105.7 | 43.6* | 33.4*
C=C1CC[C@@]23CC[C@]4(C)[C@@](OC2=O)([C@@H]3C1)[C@H]1O[C@H]1C1[C@@]2(C)CC[C@H](O)C(C)(C)C2CC[C@]14C (some centres not stated) | -2.2 | 1.8 | 3.5 | · | 102.6 | -3.3 | ·
CCN(C[C@H]1N[C@@](Cc2ccccc2)(C(=O)OC)[C@H]2C(=O)N(C)C(=O)[C@@H]12)C(C)=O | 0.6 | 11.9 | 1.9 | · | 98.7 | 7.0 | ·
COc1ccc(C(=O)O/N=C(/C)c2cccs2)cc1 | 20.3 | 5.3 | 1.9 | 8.8 | 104.3 | 64.2* | 55.0*
CN(C)c1cc(N/N=C/c2ccc(Cl)cc2)nc(N(C)C)n1 | · | -3.9 | 3.5 | 12.0 | 105.2 | 4.3 | ·
COc1ccc(CNC(=O)CCCC(=O)Nc2cccc(Br)c2)cc1 | 1.7 | 12.0 | 6.9 | -21.2 | 124.2 | 3.8 | ·
CC(=O)N1CCN(C(=O)c2ccc(S(=O)(=O)Nc3ccccc3F)cc2)CC1 | -0.7 | 5.6 | 6.1 | · | ? | -3.6 | ·
O=C(c1ccc(-c2cccc(C(F)(F)F)c2)o1)N1CCCC(C(F)(F)F)C1 (configuration not stated) | 8.1 | -3.7 | 0.7 | · | 106.5 | 33.5* | 5.2
CNS(=O)(=O)c1cccc(C(=O)OCC(=O)Nc2ccc(OC)cc2[N+](=O)[O-])c1 | 8.4 | 3.0 | -1.5 | -5.6 | 99.3 | 31.2* | 26.8
COc1ccccc1C(=O)OCc1ccc2sc(C)nc2c1 | 2.0 | 1.4 | 0.7 | -5.1 | 126.9 | 8.3 | ·
CC(=O)Nc1ccc(C(=O)OCc2ccc(Cl)c(Cl)c2)cc1 | 0.7 | 4.0 | 5.1 | -1.4 | 79.5 | 60.9* | 62.7*
O=C(COC(=O)c1ccco1)NCc1cccs1 | -5.9 | 2.6 | 1.7 | -7.7 | 105.4 | 34.3* | 20.3
CSc1ncccc1C(=O)OCC(=O)N1CC(=O)Nc2ccccc21 | 1.7 | 10.8 | 4.0 | · | 90.4 | 2.1 | ·
C[C@@H]1CN([C@@H](C)CO)S(=O)(=O)c2ccc(-c3ccc(C#N)cc3)cc2O[C@@H]1CN(C)Cc1ccccn1 | · | · | · | · | 99.6 | · | ·
